Among all 69,000 compounds or so, about 420 (0.61%) showed an effect of 50% or more. The sample as a whole holds a higher share of strong results than the screen did.

This assay concerns the target T1, Histidine--tRNA ligase (Leishmania infantum) (UniProt A4I591).
T1 sequence (whole entry): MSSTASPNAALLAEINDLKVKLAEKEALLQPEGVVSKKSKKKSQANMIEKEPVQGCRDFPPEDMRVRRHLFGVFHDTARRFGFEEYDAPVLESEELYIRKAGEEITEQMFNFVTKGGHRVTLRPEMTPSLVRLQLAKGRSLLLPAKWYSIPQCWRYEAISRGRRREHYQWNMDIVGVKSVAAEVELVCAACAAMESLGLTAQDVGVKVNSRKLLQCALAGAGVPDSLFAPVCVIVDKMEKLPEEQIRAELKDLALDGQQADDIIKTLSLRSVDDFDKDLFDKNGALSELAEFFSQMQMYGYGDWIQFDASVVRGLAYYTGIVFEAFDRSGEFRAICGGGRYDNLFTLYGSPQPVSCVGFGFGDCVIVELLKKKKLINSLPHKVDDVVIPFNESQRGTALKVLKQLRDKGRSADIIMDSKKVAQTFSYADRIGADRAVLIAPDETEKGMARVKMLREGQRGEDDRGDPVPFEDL
As to the kind of experiment: Leishmania infantum Histidine tRNA synthetase (LdHisRS). The class given is functional. Set-up: scale not given: in the data most compounds retested in dose-response had high values. The following applies: 30 µM.
Turning to `Cc1ccncc1C(=O)N1C[C@H]2CN(CC3CCC3)C[C@@]2(C(=O)O)C1`, the Percent Effect is -1.64%.

On to `CS(=O)(=O)N1C[C@H]2N(c3ncccn3)CCC[C@@]2(C(=O)NCC2CC2)C1`, for which the Percent Effect worked out at 6.36%.

Consider `CC(C)(C)CC(=O)N1CC[C@H]2NC(=O)N(Cc3ccccc3)C(=O)[C@H]21`, for which the Percent Effect worked out at 30.6%.

Turning to `O=C([C@@H]1C[C@@H]2CCN(Cc3ccco3)C[C@H]2O1)N1CCCO1`, the Percent Effect was 15%.

In the case of `O=C(c1ccc(F)cc1)N1C[C@@H]2CCN(c3cccnc3)C[C@@H]2C1`, the Percent Effect came to 20.6%.

With `Cc1ccc(-c2nc(CN3CCc4nn(C)c(=O)cc4C3)no2)cc1`, the Percent Effect stood at 52.4%.

In the case of `COc1ccc(C(C)C)cc1C1CC(=O)NCc2nc(N(C)C)sc21` (stereo not given), the Percent Effect amounted to 31.2%.

As to `CN(C)C(=O)N1C[C@@H]2COC[C@]2(CNS(C)(=O)=O)C1`, the Percent Effect was 4.51%.

Turning to `Cc1cccc(CN2CCS(=O)(=O)[C@@H]3CCN(C(=O)C4CC4)CC[C@@H]32)n1`, the Percent Effect was 5.26%.

As for `COc1cccn(CC(=O)N(C)CCCOc2c(C)cccc2C)c1=O`, the Percent Effect was 110%.

In the case of `O=C1CC[C@H]2CN(c3ncc(F)cn3)CC[C@H]2N1CCc1ccccn1`, the Percent Effect amounted to 4.84%.

On to `CS(=O)(=O)N[C@@H]1COC[C@@H]2CN(Cc3ccoc3)C[C@@H]21`, for which the Percent Effect was 6.94%.

Take `COCCNc1cc(-c2ccccc2CCN)c2cc[nH]c2n1`: the Percent Effect was determined as 4.84%.

With `COc1ccccc1N1CCN(c2nc(N)nc3[nH]cnc23)CC1`, the Percent Effect is 21.7%.

`N#Cc1ccc(OC[C@]23COC[C@H]2CN(c2ncccn2)C3)nc1`: the Percent Effect was found to be 5.56%.

In the case of `Cc1ccc(-c2ncc(C(=O)N3CCCN4CCC[C@H]4C3)c(O)n2)cc1`, the Percent Effect was determined as 11%.

Turning to `O=C1CCCC2=C1C(c1cccc(F)c1F)Nc1nonc1N2` (stereo not given), the Percent Effect was 6.25%.

Regarding `O=C(c1ccco1)N1CCO[C@@H]2CN(CC3CC3)CC[C@@H]2C1`, the Percent Effect came out at 26%.

Take `O=c1[nH]c2cc3c(cc2cc1CN1CCCC1c1ccccn1)OCO3` (stereo not given): the Percent Effect is 14.5%.

Take `CCC1CN(CC(=O)NCCN2CCCCC2)c2ccccc2S1` (stereo not given): the Percent Effect was found to be 27.2%.

`Cc1nccn1-c1cccc(C2CCCN(C3CCCCC3)C2)n1` (stereo not given): the Percent Effect amounted to 55.6%.

Turning to `Cc1ccc(CN2CC[C@@H]3[C@@H](CO[C@H]3CN3CCN(C)CC3)C2)s1`, the Percent Effect stood at -11.1%.

In the case of `CNc1nc2c(s1)C(c1ccccc1Cl)CC(=O)N2` (stereo not given), the Percent Effect is 57.5%.

Regarding `CNc1nc(C)c(-c2nc(-c3c(C)ncc4c3CCNC4)no2)s1`, the Percent Effect came to 7.79%.

`Cc1cnc(N2CC[C@@]3(O)CCCC[C@H]3C2)nc1-c1ccnn1C`: the Percent Effect turned out to be -3.33%.

On to `CCS(=O)(=O)N1CCO[C@H]2[C@H](OCC3CCCC3)CC[C@@H]21`, for which the Percent Effect is 20.8%.

As for `CN(C)C(=O)CN1C[C@@H]2CC[C@H](C1)N(Cc1cc(F)ccc1F)C2`, the Percent Effect is 1.91%.

With `CN(c1cccnn1)[C@@H]1CC[C@@H]2CN(Cc3cccc(C(=O)O)c3)C[C@@H]21`, the Percent Effect is 5.63%.

Take `Cc1cccc(-c2noc(CN3CCc4nn(C)c(=O)cc4C3)n2)c1`: the Percent Effect amounted to 87.8%.

In the case of `COCCN(C)C(=O)c1nc2c(s1)CCCN2c1ncccn1`, the Percent Effect is 17.5%.

Consider `Cc1cc(N2CCC(Cc3ccccc3)CC2)ncn1`, for which the Percent Effect was 21.4%.

In the case of `COc1ccc2c(c1)CC(NCc1cccc(CO)c1)CC2` (stereo not given), the Percent Effect worked out at 15.4%.

Regarding `Cc1cccc(C(=O)N2CCn3cnc(COCC4CC4)c3C2)c1`, the Percent Effect worked out at 34.5%.

Take `COCCC(=O)N1C[C@H]2CCC[C@@]2(COC)C1`: the Percent Effect worked out at 5.77%.

For `NCC1Cc2cc(Oc3cc(F)c(CN4CCCC4)c(F)c3)ccc2O1` (stereo not given), the Percent Effect was determined as 57.5%.

In the case of `FC1(F)CCN(c2ccccc2)CC12CCN(c1ncccn1)C2` (stereo not given), the Percent Effect was 21.4%.

As for `CC(C)C(=O)N1CCN(C(=O)c2cc(Cl)no2)[C@H]2CS(=O)(=O)C[C@H]21`, the Percent Effect was determined as 1.61%.

With `c1ccc(-c2cc(CN3C[C@@H]4CC[C@H](C3)N(CC3CCC3)C4)on2)cc1`, the Percent Effect amounted to 51.7%.

`O=C(c1cccnc1)N1CCN2C[C@H](OCc3ccccc3)C[C@H]2C1`: the Percent Effect was determined as 2%.

For `CO[C@@H]1CC[C@H]2[C@H]1OCCN2C(=O)C1CCOCC1`, the Percent Effect stood at 23.1%.

`CN(Cc1ccco1)[C@@H]1CN(Cc2cccs2)C[C@@H]2CCCO[C@@H]21`: the Percent Effect is 5.46%.

For the compound `Cn1nc2c(cc1=O)CN(Cc1nc(-c3ccoc3)no1)CC2`, the Percent Effect was determined as 16%.

For the compound `CN(C)C(=O)COCC1CN(Cc2ccco2)Cc2ncn(C)c21` (stereo not given), the Percent Effect came to 20.8%.

`C[C@]12CCCCN(C(=O)c3ccccn3)[C@H]1CCCC(=O)N2`: the Percent Effect was found to be 7.37%.

On to `O=C(C[C@H]1[C@H]2CN(Cc3ccsc3)C[C@@H]12)N1CCCC1`, for which the Percent Effect came out at 15.5%.

As for `COc1ccc(CN2C[C@@H]3OCCN(CCN4CCCC4)[C@@H]3C2)cc1`, the Percent Effect amounted to 0.917%.

As to `CN(CCCOc1ccccc1)C(=O)CN1CCc2cncnc2C1`, the Percent Effect was 65.2%.

`COC(=O)c1ccc(OC)c(Cn2cc(N)cn2)c1`: the Percent Effect came out at 50.6%.

Take `COc1ccc(-c2nc(CN3CCc4c(ncn4C)C3)cs2)cc1`: the Percent Effect came to 57.5%.

In the case of `COc1ccc(-n2cc(CNC(=O)c3ccc[nH]3)nn2)cc1`, the Percent Effect stood at 54.2%.

Turning to `Cc1ccccc1CN1C[C@@H]2COC[C@]2(CNC(=O)C2CCC2)C1`, the Percent Effect was found to be 13.9%.

For `CC(C)CN1C[C@H]2C[C@H](C(=O)N3CCCC3)[C@@H](C1)O2`, the Percent Effect is 13.2%.

Consider `O=C1CC[C@]2(CC[C@@H](NCc3ccsc3)CC2)N1Cc1ccccc1`, for which the Percent Effect was 25%.

Regarding `O=C(CC1CC1)N[C@@H]1CN(Cc2ccoc2)C[C@@H]2CCCO[C@@H]21`, the Percent Effect was -31.4%.

As for `CC1=N[C@@]2(CC[C@@H]3CN(C(=O)NC(C)C)C[C@@H]32)C(=O)N1CC1CC1`, the Percent Effect was 11.1%.

For `Cc1cccc(C(=O)N2CCN(S(C)(=O)=O)[C@@H]3CS(=O)(=O)C[C@@H]32)n1`, the Percent Effect was -2.67%.

On to `COc1cccc(N2CCN(Cc3ccc4occc4c3)CC2=O)c1`, for which the Percent Effect was 13.5%.

As for `O=C(NCC1CC1)[C@H]1C[C@H]2OCC[C@H]2N(Cc2ccsc2)C1`, the Percent Effect was found to be 0%.

In the case of `CC(CCc1ccccc1)NC(=O)CN1CCOCC1` (stereo not given), the Percent Effect was 1.49%.

`Cc1nc2c(c(=O)[nH]1)CN(C(=O)CC[C@@H]1CCCN3CCCC[C@H]13)C2`: the Percent Effect amounted to 3.54%.

Consider `O=C(Nc1cnccn1)[C@@H]1COC[C@H]2CN(C3CCC3)C[C@H]21`, for which the Percent Effect stood at 12.3%.

As for `O=C(Nc1nccs1)c1csc(NC2CCCC2)n1`, the Percent Effect was determined as 66.3%.

`Cn1cc(NC(=O)CCc2ccsc2)ccc1=O`: the Percent Effect turned out to be 103%.

For `CN(Cc1ccco1)C(=O)c1ccc(=O)n(C)c1`, the Percent Effect was 14.9%.

For `CN(CCCOc1ccccc1Cl)C(=O)CN1C[C@@H]2CC[C@H](CC1=O)N2`, the Percent Effect stood at 17.7%.

With `O=C(NC[C@H]1OC[C@@H]2CCN(c3ccccn3)C[C@@H]21)c1ccco1`, the Percent Effect came to -7.89%.

`COC(=O)c1ccc(OC)c(CN2CCN(CC(C)C)C(=O)C2C)c1` (stereo not given): the Percent Effect was 10.8%.

In the case of `N#Cc1ccc(C(=O)N2C[C@H](OCc3cccnc3)[C@H]3COC[C@H]32)cc1`, the Percent Effect is 6.94%.

As to `CNC(=O)[C@H]1CC[C@@H]2[C@@H](CCN2c2ncccn2)O1`, the Percent Effect was determined as 14%.

For `Cc1csc(CN(C)C(C)C(=O)N2CCc3ccccc3C2)n1` (stereo not given), the Percent Effect came out at 55.8%.

Regarding `O=C(c1ccccn1)N1CC[C@H]2[C@H]1CCN2S(=O)(=O)C1CC1`, the Percent Effect is 14%.

For `COCCN(C(=O)c1cnccn1)c1nc2c(s1)CCc1c-2cnn1C`, the Percent Effect came to 51%.

On to `COCc1ccccc1CNc1nnc(C)c(C)c1C#N`, for which the Percent Effect is 12.3%.

Consider `COc1ccc(CN2CCO[C@H]3CN(C(=O)C4CC4)CC[C@H]3C2=O)cc1`, for which the Percent Effect was 11.1%.

`O=C(NC[C@H]1CCCC[C@H]1O)c1ccc2nc(-c3ccco3)[nH]c2c1`: the Percent Effect came out at 63.4%.

(Values after ChEMBL document CHEMBL3988442, “University of Dundee, Small-Polar-MMV Screening Library” (2021).)
